# PubChem BioAssay AID1508600 (Functional Genomics Laboratory (NCATS/FGL), 2020)
# The whole screen tested about 53,000 sequences, of which about 3,700 (7%) were called active. This is one part of a sample in which actives are shown more often than they occur.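 How the source made its calls: active means gene knockdowns whose robust z-score for IL-1 alpha signal is at least 2 or at most -2, so actives lie on both sides; inactive means the rest.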
# Experiment: Components of the Cytosolic LPS Sensing Pathway: Gene Identification via Genome-wide siRNA Screen;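 further: robust z of the log signal after scaling to non-targeting control siRNA wells of the plate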
# Conditions: RAW264.7 macrophages, IL-1a HTRF, actives lie on both sides, screened at 100 nM (by protocol), cells primed 5 h with Pam3CSK4 first
# How it was run: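 RAW264.7 mouse macrophages reverse-transfected with single siRNAs (100 nM final) for 48h, primed with Pam3CSK4 for 5 hours, then transfected with LipidA for 24 hour. Supernatant IL-1a read by HTRF; values normalized to negative-control median, log-transformed robust z-scores.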
row,Sequence,z-score
1,GCCUUUGCACAGUUUGGACTT against BC002059,-1.13 (inactive)
2,GGAACUAGAAGAAAUGUUATT against Mrps9,0.768 (inactive)
3,CGAUUUGCCUUAUUUUUCATT against Litaf,1.23 (inactive)
4,CGUUAACUCUCGGACGAUCTT against Fitm1,0.576 (inactive)
5,GGAGAACAAGAUCUUACAGTT against Cby2,-0.703 (inactive)
6,UUGUCAUUCACUUGAUGAATT against H2bu2,0.238 (inactive)
7,CGGCACUAGGAAGCUUUUATT against Inpp5a,-0.185 (inactive)
8,GGUCAAGAAAUGGGCAAGCTT against Arhgdib,1.14 (inactive)
9,GGAAAUUGUGAGAAGAACUTT against Slx4ip,2.33 (active)
10,GCACAGCGGUAAACAAAAUTT against Ywhaz,-0.00575 (inactive)
11,GCAGUUUCUAAUGAAGGUUTT against Ppp2r5a,0.416 (inactive)
12,GCUAAGAAGAGGAUUCCAATT against Spag1,-0.579 (inactive)
13,GCAAGUGCGACUGUAUCUGTT against Gdpd2,-2.2 (active)
14,GCCUUACUGGGUUACUUGUTT against Cdkn2d,3.22 (active)
15,CCUACGGCAAACAGAGACUTT against Klk6,-2.29 (active)
16,GCUGUGAAGAAUCAGAUAGTT against Aatf,-0.155 (inactive)
17,GGUAACUUUGAACUGAUCCTT against 1700030J22Rik,-1.17 (inactive)
18,CCUGUGUCAAUCCUGUGCATT against Ifitm7,0.0113 (inactive)
19,GGGAAAGAGAAAUUUAAAGTT against Kcne4,1.3 (inactive)
20,CCCACAGUAAAUUCAACGGTT against Gm5069,0.00754 (inactive)
21,CGAUGAGACCAACAUCUUUTT against Gpr162,0.476 (inactive)
22,GGAAAAGGAAUUCUCCAGATT against Atrip,0.624 (inactive)

row,Sequence,z-score
1,GGGACUGGAACAAUAGAGGTT against BC030500,0.626 (inactive)
2,GGGUACAGACGAUGUUUGATT against Unc45b,0.347 (inactive)
3,GGUAGAAAAGCUUCUGAAATT against Ap1g1,0.349 (inactive)
4,GGAUCACGUUUCAAACAUCTT against Mtmr12,0.296 (inactive)
5,GGGCAGGAACAAAAGAAGCTT against Dsc1,0.165 (inactive)
6,GGGUCAGAACACGUACGAGTT against Gnaz,1.06 (inactive)
7,GGUCAAAGAUGCUAUAAAATT against Olfr993,-0.843 (inactive)
8,GGACUUAGUACCUGAUAACTT against Rtraf,0.838 (inactive)
9,GGAUGGUACAGGUCUGGUGTT against Fgfr3,4.82 (active)
10,GGGUUUCUGUGAGAGACAATT against Ube2f,1.01 (inactive)
11,GGAGGUGCUAACCUAACAGTT against Ggh,-1.1 (inactive)
12,AACACUGGGUACAUCUACATT against H2-Q7,1.75 (inactive)
13,GGACAAAGGGAUAAUGCUGTT against Aldoc,0.735 (inactive)
14,CGACCUUAAGCUAAGCAGUTT against Aff3,1.18 (inactive)
15,GGCUCUGUUCUCCACAUUGTT against Phf5a,-1.6 (inactive)
16,GCUGUUUAUCUAGCUGUUATT against Mmp8,0.782 (inactive)
17,GCCUAGACAAUGGUGACCUTT against Nsfl1c,-0.772 (inactive)
18,GGUCCUACAAAAAGAUGGATT against Mettl7b,-0.536 (inactive)
19,GGAAACCUGAUACUAACAATT against Afmid,-1.88 (inactive)
20,GGGCUGACUAUUAUUUCAGTT against Cysltr2,-0.107 (inactive)
21,GGACAAAUACCACAAGUUGTT against Simc1,2.13 (active)
22,GCCUCCAUUAUUUGUUCUGTT against Olfr1058,-0.177 (inactive)

row,Sequence,z-score
1,GGCAACUUUGUUAUAUACATT against Ctr9,0.212 (inactive)
2,CCAACCAAAGAUGAAUUGUTT against Usp19,-0.445 (inactive)
3,GCUGGAUUCUGGUAAAUGGTT against Eif5a,-0.836 (inactive)
4,CCAAAGAUGUUAUUGGACCTT against Olfr1152,-1.1 (inactive)
5,GGAGAAGGAGCUGGAAACGTT against Cttn,0.645 (inactive)
6,CCCACGCUUAGCAAUAUCATT against Get3,-1.49 (inactive)
7,GGGACAGUUGACUUUUUAUTT against Cntn4,0.147 (inactive)
8,GGAACUUUUCAUCCUGAAGTT against Fgl1,0.0919 (inactive)
9,GGAUGGGAAGACUACCCGATT against Camta2,-2.62 (active)
10,GGCUCUGAGACACAUCUACTT against Cpt1b,-0.562 (inactive)
11,GGUCAAGUCAGCAUUCCUGTT against Hspbp1,-1.78 (inactive)
12,GGUUAGUAUGUAGCUCCCATT against Olfr982,-0.401 (inactive)
13,GCUGUUAACUAUCUGGAUATT against Prokr1,0.59 (inactive)
14,GGUCCAUUGGGAGUUUGAGTT against Slc2a6,3.14 (active)
15,CCCUGUAAGGUUGAUUGUGTT against Oog3,0.535 (inactive)
16,GGAGUUUUCAUGCCUACAATT against Odam,2.58 (active)
17,GCCGUUUACGUUUAUUGUUTT against Cux2,-0.0356 (inactive)
18,CCAGUUUGCACAAGUUUUCTT against Fyco1,1.94 (inactive)
19,CGAGCUUGCUAUCGGGAAGTT against Defb7,-0.902 (inactive)
20,GCUCAUCUCGAUUUGACUGTT against Cln3,-1.67 (inactive)
21,GGCCGAGUACAAACGUGGATT against Atg9a,2.77 (active)
22,GGAAAUGUUUACCUGCCAUTT against Zfp512,2.32 (active)

row,Sequence,z-score
1,GGCCAUAUUUGUGACUGUGTT against Hao1,-1.58 (inactive)
2,GCACGAAUGCCUUUUUAGATT against Mphosph8,0.32 (inactive)
3,GGAGUCUUGGAAAAAAGGCTT against Rep15,-1.65 (inactive)
4,GCAACAUAUGGUAUACUGUTT against Mdm4,1.41 (inactive)
5,CCCAUGAUCUGGAAGAGACTT against Il1a,-2.08 (active)
6,GGUCUUCAUGAAAACCCUCTT against Polr2d,-0.967 (inactive)
7,GCCAGAGGAUAACCUAUCGTT against Dsg4,-0.254 (inactive)
8,GGUGACCAAAAAAGCUUUATT against Pax9,1.37 (inactive)
9,CCAUGAAGAACAAGAAAACTT against 1700010D01Rik,0.239 (inactive)
10,CCGCGUGUUCCUUCUGAUUTT against S1pr3,1.43 (inactive)
11,GGAGAAGACUUGUAACAAATT against Hacd4,5.28 (active)
12,GGUUGUCUUCAACACCAAATT against Lgals7,-0.147 (inactive)
13,GGAUCUACGCAAGCAAGCATT against Oxnad1,2.12 (active)
14,GAUCAGAUGUUUGGGACUUTT against Olfr512,2.25 (active)
15,CGGAUAUGAAUUUUUUGCUTT against Ppp1cb,0.116 (inactive)
16,GGUCCUCCCAUAAUCUAGUTT against Lrrc75a,1.18 (inactive)
17,GGUACCUAUGCCAGUUUUGTT against Aqp12,2.89 (active)
18,GGGUGAGAAAAUUCACGAGTT against Tubg2,0.536 (inactive)
19,GCGGUGCCAAAGGUAUUAATT against Rad51ap1,-0.0801 (inactive)
20,GGGAAUAUUUUCAAGUUGCTT against Tmem14a,0.795 (inactive)
21,GCCGAGCUCAAUGUGGGUATT against Bsn,1.11 (inactive)
22,CCAAGUUCGUGACAAACAUTT against Trpv1,-0.0275 (inactive)

row,Sequence,z-score
1,GGGUGACAGGGCAUGAGAATT against Macroh2a3,0.611 (inactive)
2,GUCUUGCGUGACAACAUCCTT against H4c14,0.718 (inactive)
3,GCUGCCUACCUGUGAAAGUTT against Pgam2,2.82 (active)
4,GCAUUGUCAUGAUACAACATT against Fem1b,0.793 (inactive)
5,GGAUGUCUGACUCAGGUCUTT against Olfr829,0.0622 (inactive)
6,GCAGAAAGCAACACGCCCUTT against Pramel20,0.631 (inactive)
7,CCUUCCUGUUGUCAUGAGATT against Eipr1,-0.868 (inactive)
8,GGUCACACUUUCUUUGGAATT against Tcf25,0.775 (inactive)
9,CCUAAUCUCUUGUAGGUAUTT against AU018091,1.03 (inactive)
10,CCUCCUACUGUUUAAUGUUTT against Exd2,2.47 (active)
11,GGAUGUUCCAUUUCUAAGCTT against Zfp30,-3.76 (active)
12,GGAUGGACAUCCAAGCAGGTT against Fabp9,-1.97 (inactive)
13,GGAAGUAGAUUAGAUGGUATT against Akt3,0.52 (inactive)
14,CUUGGUGGAUGAAAGAUUCTT against Tdpoz2,-0.776 (inactive)
15,CCCUUGCUACAAUGAUGCCTT against Mfge8,2.56 (active)
16,GGACAAGUAUGAAUGUCUATT against Ptk2b,1.25 (inactive)
17,GGCCAAGGACAUUAUAAAUTT against Scly,-0.585 (inactive)
18,CCGACGGAUAGCUUGGAUGTT against Fgb,-0.214 (inactive)
19,GGUGAGUUAUAAAAGACCATT against Pex12,-0.0509 (inactive)
20,GCACUGUAUUCUUGAGCACTT against 1700020L24Rik,2.06 (active)
